Test results as given in ChEMBL document CHEMBL1961873, “Compounds: GSK PKIS; Assays: Nanosyn kinase panel” (2012).

What was measured:
[1] = target: RAC-alpha serine/threonine-protein kinase (Homo sapiens) (UniProt P31749); conditions: at 0.1 µM
[2] = target: RAC-alpha serine/threonine-protein kinase (Homo sapiens) (UniProt P31749); conditions: at 1 µM
[3] = target: RAC-beta serine/threonine-protein kinase (Homo sapiens) (UniProt P31751); conditions: at 0.1 µM
[4] = target: RAC-beta serine/threonine-protein kinase (Homo sapiens) (UniProt P31751); conditions: at 1 µM
[5] = target: RAC-gamma serine/threonine-protein kinase (Homo sapiens) (UniProt Q9Y243); conditions: at 0.1 µM
Sequence of RAC-gamma serine/threonine-protein kinase (Homo sapiens) (Q9Y243 whole entry): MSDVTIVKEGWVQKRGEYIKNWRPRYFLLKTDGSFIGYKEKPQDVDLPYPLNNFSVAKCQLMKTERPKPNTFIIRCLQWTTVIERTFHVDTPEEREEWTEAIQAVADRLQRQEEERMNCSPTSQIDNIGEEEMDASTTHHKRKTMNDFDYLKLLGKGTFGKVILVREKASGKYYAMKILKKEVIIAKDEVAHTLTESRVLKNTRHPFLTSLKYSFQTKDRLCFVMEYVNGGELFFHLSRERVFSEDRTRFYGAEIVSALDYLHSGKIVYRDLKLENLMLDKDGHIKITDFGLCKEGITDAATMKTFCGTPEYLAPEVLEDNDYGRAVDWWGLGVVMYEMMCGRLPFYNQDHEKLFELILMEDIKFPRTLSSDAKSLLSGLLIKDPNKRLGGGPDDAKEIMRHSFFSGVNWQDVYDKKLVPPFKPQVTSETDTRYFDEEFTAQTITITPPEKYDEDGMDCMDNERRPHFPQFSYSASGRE

[6] = target: RAC-gamma serine/threonine-protein kinase (Homo sapiens) (UniProt Q9Y243); conditions: at 1 µM
[7] = target: G protein-coupled receptor kinase 6 (Homo sapiens) (UniProt P43250); conditions: at 0.1 µM
Sequence of G protein-coupled receptor kinase 6 (Homo sapiens) (P43250 whole entry, looked up): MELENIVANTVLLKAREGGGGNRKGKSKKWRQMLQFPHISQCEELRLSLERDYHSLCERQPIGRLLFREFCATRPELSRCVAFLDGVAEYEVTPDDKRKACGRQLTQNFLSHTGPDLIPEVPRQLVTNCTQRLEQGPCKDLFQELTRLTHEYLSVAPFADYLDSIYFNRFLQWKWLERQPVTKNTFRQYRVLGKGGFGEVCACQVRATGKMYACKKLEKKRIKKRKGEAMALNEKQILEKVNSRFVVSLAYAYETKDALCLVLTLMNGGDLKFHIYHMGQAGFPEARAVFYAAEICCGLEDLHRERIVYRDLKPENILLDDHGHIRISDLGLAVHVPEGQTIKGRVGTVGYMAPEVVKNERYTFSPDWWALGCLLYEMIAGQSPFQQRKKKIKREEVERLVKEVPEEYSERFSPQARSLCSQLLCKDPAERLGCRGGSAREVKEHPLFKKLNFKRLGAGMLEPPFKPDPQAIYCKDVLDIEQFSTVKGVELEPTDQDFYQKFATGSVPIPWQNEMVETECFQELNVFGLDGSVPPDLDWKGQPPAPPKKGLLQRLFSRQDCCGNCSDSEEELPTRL

[8] = target: G protein-coupled receptor kinase 6 (Homo sapiens) (UniProt P43250); conditions: at 1 µM
[9] = target: T1, Rhodopsin kinase GRK7 (Homo sapiens) (UniProt Q8WTQ7); conditions: at 0.1 µM
T1 sequence (whole entry): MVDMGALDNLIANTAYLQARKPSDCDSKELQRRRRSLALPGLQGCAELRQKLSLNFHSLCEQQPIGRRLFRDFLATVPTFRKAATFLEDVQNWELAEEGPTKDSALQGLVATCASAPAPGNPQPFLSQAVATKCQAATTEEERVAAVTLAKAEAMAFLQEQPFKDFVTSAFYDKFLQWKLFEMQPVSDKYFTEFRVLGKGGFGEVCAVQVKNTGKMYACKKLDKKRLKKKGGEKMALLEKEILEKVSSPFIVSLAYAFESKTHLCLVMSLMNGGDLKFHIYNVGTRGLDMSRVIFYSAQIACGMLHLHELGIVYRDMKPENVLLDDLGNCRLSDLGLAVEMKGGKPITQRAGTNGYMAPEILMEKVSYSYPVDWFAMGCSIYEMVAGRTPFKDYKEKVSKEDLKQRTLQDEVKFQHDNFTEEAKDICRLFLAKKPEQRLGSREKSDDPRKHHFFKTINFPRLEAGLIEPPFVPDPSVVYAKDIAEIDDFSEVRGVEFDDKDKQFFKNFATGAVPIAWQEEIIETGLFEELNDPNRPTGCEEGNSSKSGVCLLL

[10] = target: T1, Rhodopsin kinase GRK7 (Homo sapiens); conditions: at 1 µM

Sequence of RAC-alpha serine/threonine-protein kinase (Homo sapiens) (P31749 whole entry): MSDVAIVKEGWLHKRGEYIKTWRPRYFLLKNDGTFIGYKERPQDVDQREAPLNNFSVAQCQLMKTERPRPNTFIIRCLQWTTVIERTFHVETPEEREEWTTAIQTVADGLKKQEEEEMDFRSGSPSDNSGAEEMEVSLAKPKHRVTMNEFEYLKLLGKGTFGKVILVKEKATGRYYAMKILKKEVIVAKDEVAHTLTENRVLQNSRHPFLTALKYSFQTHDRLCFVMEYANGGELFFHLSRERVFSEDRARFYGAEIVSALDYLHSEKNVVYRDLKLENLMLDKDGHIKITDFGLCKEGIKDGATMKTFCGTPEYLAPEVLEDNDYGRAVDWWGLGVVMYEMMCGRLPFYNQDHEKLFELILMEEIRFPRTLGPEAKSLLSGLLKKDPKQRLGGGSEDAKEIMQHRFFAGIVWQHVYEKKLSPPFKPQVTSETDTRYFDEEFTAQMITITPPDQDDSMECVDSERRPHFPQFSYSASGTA
Sequence of RAC-beta serine/threonine-protein kinase (Homo sapiens) (P31751 whole entry): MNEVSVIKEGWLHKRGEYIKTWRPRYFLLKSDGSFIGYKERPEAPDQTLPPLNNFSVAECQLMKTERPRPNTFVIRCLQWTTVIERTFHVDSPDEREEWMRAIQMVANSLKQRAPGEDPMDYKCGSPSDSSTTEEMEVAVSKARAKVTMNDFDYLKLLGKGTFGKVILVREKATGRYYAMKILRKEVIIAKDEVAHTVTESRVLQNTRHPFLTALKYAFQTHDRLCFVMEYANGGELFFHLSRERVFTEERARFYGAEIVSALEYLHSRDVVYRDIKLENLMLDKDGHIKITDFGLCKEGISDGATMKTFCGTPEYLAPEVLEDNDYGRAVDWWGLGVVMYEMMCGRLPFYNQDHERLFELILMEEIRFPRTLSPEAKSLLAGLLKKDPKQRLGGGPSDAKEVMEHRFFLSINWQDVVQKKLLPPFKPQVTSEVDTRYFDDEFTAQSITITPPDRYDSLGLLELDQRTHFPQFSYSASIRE

Compound | inhibition [1] | inhibition [2] | inhibition [3] | inhibition [4] | inhibition [5] | inhibition [6] | inhibition [7] | inhibition [8] | inhibition [9] | inhibition [10]
CCc1nccc2c1nc(-c1nonc1N)n2CC | -0.45% | 0.43% | 0.34% | 1.71% | 0.28% | 0.55% | -0.76% | -2.13% | -2.75% | 2.78%
NS(=O)(=O)c1ccc(N/N=C2\C(=O)Nc3ccc(C(=O)NCCCn4ccnc4)cc32)cc1 | -0.12% | 0.95% | 2.05% | 2.17% | 0.96% | 2.49% | 5.79% | 16.3% | 7.64% | 18%
CS(=O)(=O)CCNCc1ccc(-c2ccc3ncnc(Nc4ccc(OCc5ccccc5)c(Br)c4)c3c2)o1 | -2.58% | -2.2% | -3.3% | -3.04% | -3.44% | -0.54% | -2.27% | 2.12% | 10.1% | 0.45%
COc1cc2ncn(-c3cc(OCc4ccccc4C(F)(F)F)c(C(C)=O)s3)c2cc1OC | 0.53% | 1.82% | 0.85% | 1.16% | 0.29% | 1.31% | -0.96% | 0.01% | 4.7% | 1.62%
O=C(Nc1ccc(Oc2ccc3[nH]c(NC(=O)c4ccccc4)nc3c2)cc1)Nc1cc(C(F)(F)F)ccc1F | -0.2% | 1.04% | 1.71% | 1.18% | 1.05% | 1.51% | 2.58% | 4.7% | 0.51% | -2.78%
Cc1ccc(NC(=O)c2ccoc2)cc1-c1ccc(C(=O)NCC2CC2)cc1 | 0.37% | 0.55% | 0.88% | 1.23% | 0.72% | 1.87% | -0.54% | 1.27% | 3.35% | -1.36%
C[C@@H](Oc1cc(-n2cnc3ccc(OC4CCN(C)CC4)cc32)sc1C(N)=O)c1ccccc1Cl | -2.97% | -3.84% | -4.17% | -2.31% | -2.91% | -1.57% | 4.79% | 6.21% | 10.7% | 3.62%
CN(C)CCOc1ccc(-c2cc(-c3ccc4c(c3)CCC4=NO)c(-c3ccncc3)o2)cc1 | -0.58% | -0.16% | -0.71% | -0.42% | -0.65% | 5.79% | -3.48% | -0.1% | 2.18% | -5.7%
O=C(Nc1n[nH]c2nc(-c3ccco3)ccc12)C1CC1 | -0.33% | 0.8% | 0.45% | 0.89% | 0.35% | 0.8% | 1.97% | -2.2% | -1.29% | -7.98%
C#Cc1cccc(Nc2ncnc3ccc(OCCCCNCCS(C)(=O)=O)cc23)c1 | -2.83% | -3.06% | -0.89% | -2.09% | -1.57% | -0.78% | 7.52% | 6.6% | 4.84% | 8.97%
Fc1ccc(-c2c(-c3ccncc3)nc3n2CCS3)cc1 | -3.71% | -2.76% | -2.67% | -1.63% | -3.31% | -0.46% | 5.32% | 4.18% | 2.86% | 7.9%
CS(=O)(=O)CCNCc1cc(-c2cc3c(Nc4ccc(OCc5cccc(F)c5)c(Cl)c4)ncnc3s2)cs1 | 0.79% | 0.35% | 0.7% | 1.93% | 1.15% | 3.27% | 6.28% | 6.32% | 8.59% | 4.24%
COc1cc(Nc2ncc3c(C)nc(-c4cccc(Oc5ccccc5)c4)n3n2)cc(OC)c1OC | 0.97% | 1.22% | 0.47% | 1.85% | 1.02% | 1.43% | 1.19% | -5.44% | -0.36% | -5.43%
COc1cc(N2CCN(C(C)C)CC2)ccc1Nc1nc(Nc2ccc(F)cc2C(=O)NC[C@@H](O)CO)c2cc[nH]c2n1 | -3.58% | -2.63% | 0.2% | -1.3% | -2.3% | -1.37% | 9.59% | 13% | 5.2% | 13.3%
COc1cc(Nc2ncc(-c3ccccc3)o2)cc(OC)c1OC | -1.72% | -1.61% | -2.18% | -1.88% | -1.76% | 1.14% | -1.02% | -0.02% | 3.87% | -9.33%
NC(=O)c1ccc(Oc2nccc(-c3c(-c4ccc(F)cc4)ncn3C3CCNCC3)n2)cc1 | 1.54% | 3.25% | 2.45% | 1.86% | 3.04% | 7.31% | 4.21% | 7.44% | -1.91% | 2.41%
CCS(=O)(=O)c1ccc(OC)c(Nc2ncc(-c3ccccc3Cl)o2)c1 | 0.85% | 0.46% | 0.22% | 0.16% | 0.76% | 0.93% | 2.4% | -0.11% | -1.21% | -6.79%

Compound | inhibition [1] | inhibition [2] | inhibition [3] | inhibition [4] | inhibition [5] | inhibition [6] | inhibition [7] | inhibition [8] | inhibition [9] | inhibition [10]
COc1cc(Nc2ncc3c(C)nc(-c4cccc(C(F)(F)F)c4)n3n2)cc(OC)c1OC | 0.55% | 0.77% | 1.62% | 1.52% | 1.12% | 1.21% | 1.33% | 4.77% | 3.66% | 6.59%
O=C1Nc2ccccc2/C1=C/Nc1ccc(-n2cncn2)cc1 | 0.19% | -0.09% | 1.56% | 0.9% | 0.39% | 2.21% | 7.2% | 14.8% | 5.5% | 14.9%
O=C1NC(=O)C(c2cccc(Cl)c2)=C1Nc1ccc(Cl)c(C(=O)O)c1 | 0.08% | 1.15% | 1.52% | 0.7% | 1.61% | 0.58% | 4.67% | 8.66% | 13.2% | 9.31%
COc1ccc2cc(-c3c(-c4ccncc4)nc(-c4ccc(S(C)(=O)=O)cc4C)n3C)ccc2c1 | 1.8% | 1.99% | 2.93% | 2.26% | 2.8% | 4.98% | 5.87% | 8.14% | 4.36% | 8.69%
Cc1ccc(C(=O)NC2CCC2)cc1-c1ccc(C(=O)NCC2CC2)cc1 | 0.45% | -0.14% | 1.03% | 1.6% | 2.92% | 2.79% | 1.01% | 1.27% | 2.9% | 3.16%
COc1ccc2cc(-c3c(-c4ccncc4)nc(-c4ccc([S+](C)[O-])cc4C)n3C)ccc2c1 (stereo not given) | -0.62% | -0.09% | -0.6% | -0.29% | 0.09% | 1.08% | 2.06% | -0.69% | -2.36% | -0.96%
C/C(Nc1ccc(S(N)(=O)=O)cc1)=C1/C(=O)Nc2ccccc21 | -0.64% | -1.45% | -3.63% | -0.17% | -2.53% | -0.18% | -0.76% | 9.44% | -7.29% | 2.76%
CNC(=O)c1cncc(/C=C/c2c(C)cccc2C)c1 | -2.43% | -2.92% | -3.43% | -4.29% | -2.01% | -2.42% | 4.6% | -0.29% | 1.47% | -7.66%
NC(=O)Cc1ccccc1Oc1nccc(-c2c(-c3ccc(F)cc3)ncn2C2CCNCC2)n1 | 0.16% | 0.12% | 1.23% | 0.29% | 0.15% | 1.21% | -1.33% | -0.72% | 1% | 1.09%
Clc1ccc(CNc2nccc(-c3cnn4ncccc34)n2)cc1 | 0.58% | 0.44% | 0.17% | -0.27% | 2.1% | 1.14% | 5.42% | 1.78% | 1.36% | -5.11%
CCc1cccc(CC)c1/C=C/c1cncc(C(=O)NC)c1 | 0.7% | 0.8% | 2.06% | 1.3% | 2.25% | 1.32% | -2.11% | -0.96% | 1.2% | -8.54%
Fc1ccc(-c2ncn(C3CCNCC3)c2-c2ccnc(Oc3ccc(F)c(F)c3)n2)cc1 | -3% | -3.59% | -3.3% | -2.56% | -2.6% | -1.9% | -0.72% | 2.05% | 9.11% | 1.73%
O=C(NCC1CC1)c1ccc(-c2cccc(C(=O)NC3CC3)c2)cc1 | 0.06% | 0.79% | 1.68% | 1.73% | 1.52% | 1.7% | 1.72% | -2.28% | 0.75% | -7.67%
O=C1Nc2ccc(I)cc2C1=Cc1cc(Br)c(O)c(Br)c1 | 1.14% | 0.96% | 1.72% | 1.1% | 1.78% | 0.85% | 4.84% | 17.8% | 12.1% | 15.5%
CCc1ccc(Oc2nccc(-c3c(-c4ccc(F)cc4)ncn3C3CCNCC3)n2)cc1 | 2.02% | 3.72% | 2.05% | 3.62% | 2.08% | 11.5% | 3.46% | 4.51% | 6.57% | 7.25%
CCC(=O)Nc1ccc(C)c(-c2ccc(C(=O)NCC3CC3)cc2)c1 | 0.29% | 0.52% | 2.4% | 1.7% | 0.86% | 2.4% | 4.21% | 3.82% | 8.7% | 1.14%
Cc1nnc(-c2ccc(C)c(-c3ccc(C(=O)NCc4ccc(Cl)cc4)cc3)c2)o1 | -1.66% | -2.4% | 0.03% | -2.39% | 0.07% | -0.93% | 5.17% | 5.38% | 4.29% | 9.45%
